In PubChem BioAssay (NCATS):
Results filed as inconclusive are left out. Where a call stands in place of a potency, no number is given. Calls of active or inactive are those of the source. Calls follow the shape of the dose curve; as a rule, active = well fitted cell-killing curve with a large enough effect; inconclusive = small, poorly fitted or top-dose-only effect; inactive = flat fitted curve, though single readings scatter.

Experiment: Cell Viability - LYMP2-023 (AID 975);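 also: cellular ATP measured by luciferase luminescence as viability proxy; cells exposed to compound for 24 hours at 37 °C; nearly all actives have a fitted effect of over 55% in size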
Settings: LYMP2-023 lymphoblastoid cell viability; series mostly up to 92.2 µM
In short: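 CellTiter-Glo luminescence after 30 min at room temperature; decrease in intracellular ATP reflects toxicity. Cells: human lymphoblastoid line, 2500/well, 24 hr compound exposure at 37 C. AC50 fitted to standard Hill equation from concentration-response.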

Row | Compound | Potency
1 | Brc1ccccc1 | inactive
2 | CCOP(=S)(OCC)SCSC(C)(C)C | inactive
3 | C=C(C)C#N | inactive
4 | CCSC(=O)Cl | inactive
5 | Cc1cccc([N+](=O)[O-])c1 | inactive
6 | Nc1c(Cl)c(Cl)nc(C(=O)O)c1Cl | inactive
7 | CC(C)(C)OOC(C)(C)C | inactive
8 | C=C(C)C(=O)OCC1CO1 (stereo not given) | inactive
9 | Cc1ccc([N+](=O)[O-])cc1C | inactive
10 | O=[N+]([O-])c1ccc(Cl)c(Cl)c1 | inactive
11 | C=CC(=C)C | inactive
12 | Cc1ccc2ccccc2c1 | inactive
13 | Nc1ccccc1Cl | inactive
14 | Clc1ccc2ccccc2c1 | inactive
15 | [O-][Br+2]([O-])O | inactive
16 | Clc1nc(Cl)nc(Nc2ccccc2Cl)n1 | inactive
17 | OCC1CO1 (stereo not given) | inactive
18 | C=CCOC(=O)c1ccccc1N | inactive
19 | C=CC(N)=O | inactive
20 | CC(C)(c1ccccc1)c1ccc(O)cc1 | inactive

Row | Compound | Potency
21 | CCN(CC)c1ccccc1 | inactive
22 | S=C=Nc1cccc2ccccc12 | inactive
23 | N#CCCCl | inactive
24 | O=NN(CCO)CCO | inactive
25 | Cc1ccccc1N | inactive
26 | C=CCOC(C)=O | inactive
27 | CCCC(=O)Cl | inactive
28 | NC(=S)Nc1ccccc1 | inactive
29 | O=C(Cl)/C=C/C(=O)Cl | inactive
30 | C=C(Cl)Cl | inactive
31 | ClCBr | inactive
32 | COc1ccc(C=O)cc1OC | inactive
33 | C=CC(=O)OCC | inactive
34 | c1nc[nH]n1 | inactive
35 | c1ccc2c(c1)CCCC2 | inactive
36 | CCCSC(=O)Cl | inactive
37 | Clc1cccc(C(Cl)(Cl)Cl)n1 | inactive
38 | O=NN(c1ccccc1)c1ccccc1 | inactive
39 | C1CCC2CCCCC2C1 (stereo not given) | inactive
40 | CC(O)CCl (stereo not given) | inactive

Experiment: Cell Viability - LYMP2-025 (AID 976)
Settings: LYMP2-025 lymphoblastoid cell viability; series mostly up to 92.2 µM
In short: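 CellTiter-Glo luminescence (cellular ATP) after 24 h compound exposure at 37 C; LYMP2-025 human lymphoblastoid cells, 2500/well, complete medium. Tetraoctylammonium bromide positive control. AC50 by Hill equation fit of qHTS concentration-response.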

Row | Compound | Potency
41 | Brc1ccccc1 | inactive
42 | CCOP(=S)(OCC)SCSC(C)(C)C | inactive
43 | C=C(C)C#N | inactive
44 | CCSC(=O)Cl | inactive
45 | Cc1cccc([N+](=O)[O-])c1 | inactive
46 | Nc1c(Cl)c(Cl)nc(C(=O)O)c1Cl | inactive
47 | CC(C)(C)OOC(C)(C)C | inactive
48 | C=C(C)C(=O)OCC1CO1 (stereo not given) | inactive
49 | Cc1ccc([N+](=O)[O-])cc1C | inactive
50 | O=[N+]([O-])c1ccc(Cl)c(Cl)c1 | inactive
51 | C=CC(=C)C | inactive
52 | Cc1ccc2ccccc2c1 | inactive
53 | Nc1ccccc1Cl | inactive
54 | Clc1ccc2ccccc2c1 | inactive
55 | [O-][Br+2]([O-])O | inactive
56 | Clc1nc(Cl)nc(Nc2ccccc2Cl)n1 | inactive
57 | OCC1CO1 (stereo not given) | inactive
58 | C=CCOC(=O)c1ccccc1N | inactive
59 | C=CC(N)=O | inactive
60 | CC(C)(c1ccccc1)c1ccc(O)cc1 | inactive

Row | Compound | Potency
61 | CCN(CC)c1ccccc1 | inactive
62 | S=C=Nc1cccc2ccccc12 | inactive
63 | N#CCCCl | inactive
64 | O=NN(CCO)CCO | inactive
65 | Cc1ccccc1N | inactive
66 | C=CCOC(C)=O | inactive
67 | CCCC(=O)Cl | inactive
68 | NC(=S)Nc1ccccc1 | inactive
69 | O=C(Cl)/C=C/C(=O)Cl | inactive
70 | C=C(Cl)Cl | inactive
71 | ClCBr | inactive
72 | COc1ccc(C=O)cc1OC | inactive
73 | C=CC(=O)OCC | inactive
74 | c1nc[nH]n1 | inactive
75 | c1ccc2c(c1)CCCC2 | inactive
76 | CCCSC(=O)Cl | inactive
77 | Clc1cccc(C(Cl)(Cl)Cl)n1 | inactive
78 | O=NN(c1ccccc1)c1ccccc1 | inactive
79 | C1CCC2CCCCC2C1 (stereo not given) | inactive
80 | CC(O)CCl (stereo not given) | inactive
